For 7 compounds, inhibition results are on record in ChEMBL document CHEMBL1961873, “Compounds: GSK PKIS; Assays: Nanosyn kinase panel” (2012).

Assay [1] concerns the target Tyrosine-protein kinase Fer (Homo sapiens) (UniProt P16591). The conditions noted are these: at 1 µM.
In assay [2] the target is Tyrosine-protein kinase Fes/Fps (Homo sapiens) (UniProt P07332). The conditions noted are these: at 0.1 µM.
Assay [3] has the same target. The conditions noted are these: at 1 µM.
Assay [4] concerns the target Fibroblast growth factor receptor 1 (Homo sapiens) (UniProt P11362). The settings on record: at 0.1 µM.
The target is the same in assay [5]. The settings on record: at 1 µM.
Assay [6] has as its target Fibroblast growth factor receptor 2 (Homo sapiens) (UniProt P21802). The conditions noted are these: at 0.1 µM.
Assay [7] has the same target. The settings on record: at 1 µM.
The target of assay [8] is Fibroblast growth factor receptor 3 (Homo sapiens) (UniProt P22607). The settings on record: at 0.1 µM.
Fibroblast growth factor receptor 3 (Homo sapiens), sequence (P22607 23-806 limits assumed): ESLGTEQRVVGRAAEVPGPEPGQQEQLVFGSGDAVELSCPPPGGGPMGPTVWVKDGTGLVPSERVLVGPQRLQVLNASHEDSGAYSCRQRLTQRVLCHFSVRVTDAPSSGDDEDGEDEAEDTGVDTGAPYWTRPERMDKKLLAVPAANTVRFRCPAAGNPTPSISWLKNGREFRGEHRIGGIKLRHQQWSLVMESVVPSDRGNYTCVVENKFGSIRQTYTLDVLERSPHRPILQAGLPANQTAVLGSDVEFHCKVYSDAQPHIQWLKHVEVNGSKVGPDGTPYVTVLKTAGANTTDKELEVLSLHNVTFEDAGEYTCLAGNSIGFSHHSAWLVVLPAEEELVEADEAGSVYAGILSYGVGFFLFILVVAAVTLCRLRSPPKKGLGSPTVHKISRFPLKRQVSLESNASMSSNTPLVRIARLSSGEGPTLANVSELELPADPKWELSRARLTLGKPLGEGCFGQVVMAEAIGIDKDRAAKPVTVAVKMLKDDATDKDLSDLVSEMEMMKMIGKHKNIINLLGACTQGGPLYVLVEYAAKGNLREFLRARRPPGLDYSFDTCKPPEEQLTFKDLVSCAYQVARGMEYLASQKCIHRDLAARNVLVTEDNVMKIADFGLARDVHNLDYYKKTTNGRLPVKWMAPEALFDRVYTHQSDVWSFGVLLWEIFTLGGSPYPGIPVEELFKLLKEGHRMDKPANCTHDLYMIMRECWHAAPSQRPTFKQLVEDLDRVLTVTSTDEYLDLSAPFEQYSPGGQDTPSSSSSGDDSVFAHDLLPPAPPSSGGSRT
The target is the same in assay [9]. The settings on record: at 1 µM.
In assay [10] the target is Fibroblast growth factor receptor 4 (Homo sapiens) (UniProt P22455). The settings on record: at 0.1 µM.
Fibroblast growth factor receptor 4 (Homo sapiens), sequence (P22455 22-802 limits assumed): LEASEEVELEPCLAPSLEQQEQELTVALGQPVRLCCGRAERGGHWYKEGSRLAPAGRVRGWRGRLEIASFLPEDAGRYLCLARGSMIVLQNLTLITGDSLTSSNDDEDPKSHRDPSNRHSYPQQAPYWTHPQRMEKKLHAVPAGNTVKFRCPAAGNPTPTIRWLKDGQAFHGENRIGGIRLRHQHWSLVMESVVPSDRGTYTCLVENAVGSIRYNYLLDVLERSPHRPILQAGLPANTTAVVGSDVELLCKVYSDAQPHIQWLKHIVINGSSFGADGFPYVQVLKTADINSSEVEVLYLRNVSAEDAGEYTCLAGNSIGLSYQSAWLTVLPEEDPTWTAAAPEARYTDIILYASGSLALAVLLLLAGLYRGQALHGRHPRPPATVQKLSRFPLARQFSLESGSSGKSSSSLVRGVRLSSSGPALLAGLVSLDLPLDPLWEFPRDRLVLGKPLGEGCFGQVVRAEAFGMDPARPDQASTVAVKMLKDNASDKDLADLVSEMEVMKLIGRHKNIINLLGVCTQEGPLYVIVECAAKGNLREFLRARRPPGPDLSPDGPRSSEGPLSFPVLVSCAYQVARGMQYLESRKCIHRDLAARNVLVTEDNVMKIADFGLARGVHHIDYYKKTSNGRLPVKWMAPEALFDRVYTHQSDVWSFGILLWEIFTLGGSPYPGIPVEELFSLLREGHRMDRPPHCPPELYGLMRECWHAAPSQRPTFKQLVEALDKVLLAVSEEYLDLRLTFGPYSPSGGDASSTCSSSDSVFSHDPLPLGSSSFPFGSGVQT
Assay [11] shares this target. The conditions noted are these: at 1 µM.
In assay [12] the target is Tyrosine-protein kinase Fgr (Homo sapiens) (UniProt P09769). The settings on record: at 0.1 µM.
Tyrosine-protein kinase Fgr (Homo sapiens), sequence (P09769 2-529 limits assumed): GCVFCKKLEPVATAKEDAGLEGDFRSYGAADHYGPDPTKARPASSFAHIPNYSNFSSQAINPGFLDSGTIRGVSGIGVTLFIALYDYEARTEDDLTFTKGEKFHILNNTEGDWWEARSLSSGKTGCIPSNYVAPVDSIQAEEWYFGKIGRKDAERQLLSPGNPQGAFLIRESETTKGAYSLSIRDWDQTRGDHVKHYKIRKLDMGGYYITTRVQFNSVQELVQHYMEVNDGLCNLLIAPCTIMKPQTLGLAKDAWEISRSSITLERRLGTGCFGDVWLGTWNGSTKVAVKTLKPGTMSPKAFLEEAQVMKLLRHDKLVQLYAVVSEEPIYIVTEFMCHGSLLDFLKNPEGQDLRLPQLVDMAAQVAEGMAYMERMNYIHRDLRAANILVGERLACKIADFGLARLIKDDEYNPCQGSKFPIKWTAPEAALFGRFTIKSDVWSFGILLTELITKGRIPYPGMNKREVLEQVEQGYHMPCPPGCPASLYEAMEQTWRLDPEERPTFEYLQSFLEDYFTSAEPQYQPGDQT
Assay [13] shares this target. The settings on record: at 1 µM.
Assay [14] has as its target Vascular endothelial growth factor receptor 1 (Homo sapiens) (UniProt P17948). The conditions noted are these: at 0.1 µM.
Assay [15] shares this target. The settings on record: at 1 µM.
For assay [16], the target named is Receptor-type tyrosine-protein kinase FLT3 (Homo sapiens) (UniProt P36888). The settings on record: at 0.1 µM.
For assay [17] the target is unchanged. The settings on record: at 1 µM.
Assay [18] relates to T1, Receptor-type tyrosine-protein kinase FLT3 (Homo sapiens), P36888 [D835Y].
T1 sequence (whole entry): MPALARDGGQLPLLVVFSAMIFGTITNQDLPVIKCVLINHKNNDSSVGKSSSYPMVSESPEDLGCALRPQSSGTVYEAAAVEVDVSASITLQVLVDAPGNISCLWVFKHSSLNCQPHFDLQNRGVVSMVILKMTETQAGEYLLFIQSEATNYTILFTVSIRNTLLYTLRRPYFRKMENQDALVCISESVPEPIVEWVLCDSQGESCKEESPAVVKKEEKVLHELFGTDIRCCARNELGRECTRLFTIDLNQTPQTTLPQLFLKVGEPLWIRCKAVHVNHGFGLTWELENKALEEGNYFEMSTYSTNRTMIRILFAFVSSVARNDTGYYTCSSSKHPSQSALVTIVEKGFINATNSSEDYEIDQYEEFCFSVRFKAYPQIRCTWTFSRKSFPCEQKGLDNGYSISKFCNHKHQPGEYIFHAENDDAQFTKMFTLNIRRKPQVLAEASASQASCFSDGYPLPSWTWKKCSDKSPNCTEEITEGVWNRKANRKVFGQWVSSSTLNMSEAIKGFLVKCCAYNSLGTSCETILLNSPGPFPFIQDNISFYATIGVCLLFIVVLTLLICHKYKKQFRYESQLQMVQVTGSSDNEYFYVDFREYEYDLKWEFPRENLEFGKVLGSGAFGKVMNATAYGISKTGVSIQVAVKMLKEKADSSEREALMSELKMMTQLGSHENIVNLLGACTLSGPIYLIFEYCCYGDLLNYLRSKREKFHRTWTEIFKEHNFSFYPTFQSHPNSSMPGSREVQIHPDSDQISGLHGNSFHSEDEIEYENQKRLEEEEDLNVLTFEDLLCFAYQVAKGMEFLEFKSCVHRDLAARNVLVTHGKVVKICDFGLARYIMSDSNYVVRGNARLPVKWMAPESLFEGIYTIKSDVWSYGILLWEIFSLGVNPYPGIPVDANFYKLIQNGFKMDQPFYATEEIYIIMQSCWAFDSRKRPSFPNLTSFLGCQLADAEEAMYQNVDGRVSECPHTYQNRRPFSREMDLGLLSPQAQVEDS
The settings on record: at 0.1 µM.

Assay [19] addresses Non-receptor tyrosine-protein kinase TYK2 (Homo sapiens) (UniProt P29597). The conditions noted are these: at 1 µM.
Assay [20] addresses T2, Tyrosine-protein kinase receptor TYRO3 (Homo sapiens) (UniProt Q06418).
T2 sequence (whole entry): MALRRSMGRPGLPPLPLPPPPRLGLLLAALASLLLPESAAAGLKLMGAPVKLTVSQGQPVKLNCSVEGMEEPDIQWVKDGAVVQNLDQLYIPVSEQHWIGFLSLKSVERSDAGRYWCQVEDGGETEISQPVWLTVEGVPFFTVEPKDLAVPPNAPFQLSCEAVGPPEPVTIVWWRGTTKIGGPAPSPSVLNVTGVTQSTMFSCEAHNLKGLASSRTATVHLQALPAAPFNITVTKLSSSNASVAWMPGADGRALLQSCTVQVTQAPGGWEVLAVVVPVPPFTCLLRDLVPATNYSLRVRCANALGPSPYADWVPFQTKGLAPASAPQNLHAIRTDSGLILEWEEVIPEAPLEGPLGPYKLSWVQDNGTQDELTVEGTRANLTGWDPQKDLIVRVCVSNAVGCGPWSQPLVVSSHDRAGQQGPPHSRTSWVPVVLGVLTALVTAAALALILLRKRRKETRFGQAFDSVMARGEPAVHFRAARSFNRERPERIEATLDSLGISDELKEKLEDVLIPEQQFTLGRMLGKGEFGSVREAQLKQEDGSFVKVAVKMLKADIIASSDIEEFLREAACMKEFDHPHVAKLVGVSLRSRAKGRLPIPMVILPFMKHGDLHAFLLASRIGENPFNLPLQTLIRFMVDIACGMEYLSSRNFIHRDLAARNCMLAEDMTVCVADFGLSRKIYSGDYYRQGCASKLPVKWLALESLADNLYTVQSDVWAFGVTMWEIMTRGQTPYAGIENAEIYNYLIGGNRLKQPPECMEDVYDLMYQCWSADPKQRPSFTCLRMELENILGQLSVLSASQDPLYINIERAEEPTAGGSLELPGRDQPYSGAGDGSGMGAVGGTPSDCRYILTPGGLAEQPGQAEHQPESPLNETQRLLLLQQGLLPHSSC
The settings on record: at 0.1 µM.

Vascular endothelial growth factor receptor 1 (Homo sapiens), sequence (P17948 whole entry): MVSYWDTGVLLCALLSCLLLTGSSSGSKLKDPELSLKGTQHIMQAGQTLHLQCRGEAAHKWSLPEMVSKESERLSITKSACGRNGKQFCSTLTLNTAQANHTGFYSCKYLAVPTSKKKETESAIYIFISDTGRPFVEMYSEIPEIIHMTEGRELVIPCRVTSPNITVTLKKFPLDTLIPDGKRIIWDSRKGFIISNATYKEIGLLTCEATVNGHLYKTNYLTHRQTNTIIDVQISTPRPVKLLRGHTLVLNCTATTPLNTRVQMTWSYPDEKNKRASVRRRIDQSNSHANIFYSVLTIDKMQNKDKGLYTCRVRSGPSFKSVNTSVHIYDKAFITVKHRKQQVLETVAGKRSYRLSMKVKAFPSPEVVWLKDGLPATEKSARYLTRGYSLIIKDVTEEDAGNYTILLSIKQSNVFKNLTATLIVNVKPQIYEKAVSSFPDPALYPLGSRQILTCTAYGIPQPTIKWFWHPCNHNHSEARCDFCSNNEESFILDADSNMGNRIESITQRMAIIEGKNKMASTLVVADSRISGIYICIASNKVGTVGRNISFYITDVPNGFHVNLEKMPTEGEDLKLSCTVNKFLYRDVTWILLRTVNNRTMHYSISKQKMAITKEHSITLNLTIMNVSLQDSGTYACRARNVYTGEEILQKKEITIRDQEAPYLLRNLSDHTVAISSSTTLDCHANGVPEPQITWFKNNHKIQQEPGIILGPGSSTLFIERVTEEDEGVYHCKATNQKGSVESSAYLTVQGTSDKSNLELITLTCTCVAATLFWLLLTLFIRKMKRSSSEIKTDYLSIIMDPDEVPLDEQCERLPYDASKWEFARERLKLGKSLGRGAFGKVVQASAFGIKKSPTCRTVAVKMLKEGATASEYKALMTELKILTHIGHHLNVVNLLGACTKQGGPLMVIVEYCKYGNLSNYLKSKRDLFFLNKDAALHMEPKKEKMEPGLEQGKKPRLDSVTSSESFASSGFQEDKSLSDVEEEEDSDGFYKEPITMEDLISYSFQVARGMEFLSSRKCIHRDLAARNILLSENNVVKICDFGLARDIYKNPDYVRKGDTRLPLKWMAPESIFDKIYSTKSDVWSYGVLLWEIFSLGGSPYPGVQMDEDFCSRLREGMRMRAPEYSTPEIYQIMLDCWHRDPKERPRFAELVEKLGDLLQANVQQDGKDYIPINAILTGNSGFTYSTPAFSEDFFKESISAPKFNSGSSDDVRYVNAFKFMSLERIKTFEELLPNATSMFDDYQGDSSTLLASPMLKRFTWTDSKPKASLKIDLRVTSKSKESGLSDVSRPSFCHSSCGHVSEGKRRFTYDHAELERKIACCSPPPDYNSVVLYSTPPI
Fibroblast growth factor receptor 2 (Homo sapiens), sequence (P21802 22-821 limits assumed): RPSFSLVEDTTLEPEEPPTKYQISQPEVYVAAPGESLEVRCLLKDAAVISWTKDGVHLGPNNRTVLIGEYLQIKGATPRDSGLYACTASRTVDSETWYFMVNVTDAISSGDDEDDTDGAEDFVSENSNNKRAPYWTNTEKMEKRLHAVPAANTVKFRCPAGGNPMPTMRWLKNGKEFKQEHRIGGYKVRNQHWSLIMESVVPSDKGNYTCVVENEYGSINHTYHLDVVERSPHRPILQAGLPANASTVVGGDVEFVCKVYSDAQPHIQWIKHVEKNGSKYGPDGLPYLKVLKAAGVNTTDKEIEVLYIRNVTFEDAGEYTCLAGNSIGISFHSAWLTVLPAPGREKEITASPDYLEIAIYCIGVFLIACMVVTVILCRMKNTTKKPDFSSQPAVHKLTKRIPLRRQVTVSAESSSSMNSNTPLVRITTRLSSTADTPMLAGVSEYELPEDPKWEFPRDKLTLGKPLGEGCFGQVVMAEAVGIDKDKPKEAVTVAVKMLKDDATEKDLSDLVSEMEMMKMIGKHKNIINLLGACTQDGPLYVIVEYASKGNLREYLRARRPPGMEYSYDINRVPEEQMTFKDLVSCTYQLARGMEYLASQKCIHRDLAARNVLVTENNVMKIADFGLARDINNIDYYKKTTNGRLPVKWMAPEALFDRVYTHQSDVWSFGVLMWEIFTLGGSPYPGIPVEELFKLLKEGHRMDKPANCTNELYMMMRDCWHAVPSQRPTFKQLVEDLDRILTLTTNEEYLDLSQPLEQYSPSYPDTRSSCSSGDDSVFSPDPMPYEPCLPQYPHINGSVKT
Tyrosine-protein kinase Fes/Fps (Homo sapiens), sequence (P07332 whole entry): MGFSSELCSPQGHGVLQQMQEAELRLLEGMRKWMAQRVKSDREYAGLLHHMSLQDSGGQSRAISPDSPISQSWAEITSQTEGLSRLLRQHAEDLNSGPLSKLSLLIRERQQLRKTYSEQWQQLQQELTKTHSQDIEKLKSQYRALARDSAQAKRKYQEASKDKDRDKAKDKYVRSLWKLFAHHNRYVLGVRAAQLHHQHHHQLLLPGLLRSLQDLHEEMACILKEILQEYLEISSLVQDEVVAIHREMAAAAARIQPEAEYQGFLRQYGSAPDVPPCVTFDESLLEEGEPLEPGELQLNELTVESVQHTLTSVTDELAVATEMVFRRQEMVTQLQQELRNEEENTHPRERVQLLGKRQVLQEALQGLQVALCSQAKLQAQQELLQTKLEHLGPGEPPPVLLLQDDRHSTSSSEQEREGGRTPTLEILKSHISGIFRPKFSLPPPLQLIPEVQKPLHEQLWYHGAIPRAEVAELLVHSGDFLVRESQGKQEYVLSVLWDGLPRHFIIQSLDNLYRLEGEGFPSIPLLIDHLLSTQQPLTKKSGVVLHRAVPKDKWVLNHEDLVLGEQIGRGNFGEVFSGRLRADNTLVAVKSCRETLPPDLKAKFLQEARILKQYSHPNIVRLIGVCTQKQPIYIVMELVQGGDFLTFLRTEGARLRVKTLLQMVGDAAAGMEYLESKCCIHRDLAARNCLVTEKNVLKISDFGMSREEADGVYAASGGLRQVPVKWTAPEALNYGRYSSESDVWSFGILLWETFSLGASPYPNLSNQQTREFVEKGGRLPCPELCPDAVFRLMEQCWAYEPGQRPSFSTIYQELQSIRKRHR

In the case of `NS(=O)(=O)c1ccc(N/C=C2\C(=O)Nc3ccc4ncsc4c32)cc1`, the inhibition is 13.1% in assay [1]; 3.55% in [2]; 7.01% in assay [3]; 5.4% in assay [4]; 32.8% in [5]; 18.8% in assay [6]. For the same compound, the inhibition in assay [7] was 53.3%; in assay [8], 17.1%; in assay [9], 56.7%; in assay [10] it was 1.61%; in assay [11], 5.81%; in assay [12], 2.87%. The inhibition in assay [13] was determined as 21.6%; in assay [14], 7.41%; in assay [15], 50.6%; in [16], 32.8%; in [17], 79.5%; in assay [18], 40.4%. For the same compound, the values for the inhibition in [19] and in [20] were 41% and 3.07%, respectively.

Regarding `CCn1c(-c2nonc2N)nc2c(C#CCN)ncc(OCCCN)c21`, the inhibition in assay [1] is 6.76%; in [2] it was -1.95%; in [3] it was -1.62%; in assay [4], -2.75%; in assay [5], 2.12%; in [6], -1.49%. The inhibition was 0.4% in [7]; -4.55% in assay [8]; -3.83% in assay [9]; -2.34% in assay [10]; 0.77% in assay [11]; 5.41% in [12]. The inhibition in assay [13] came to 1.7%; in assay [14] it was 0.25%; in assay [15], 0.93%; in assay [16] it was 1.97%; in assay [17], 0.52%; in assay [18], 2.12%. Further, the inhibition in assay [19] is 5.33%; in assay [20], -0.44%.

As to `COc1cc(C=NNc2ncnc3c2cnn3Cc2ccccc2)ccc1O`, the inhibition in [1] was 4.33%; in assay [2] it was -4.54%; in [3], -3.75%; in assay [4], -3.93%; in [5], -5.25%; in assay [6] it was -7.09%. Moreover, the inhibition in assay [7] was -2.01%; in assay [8] it was -3.23%; in [9] it was -2.85%; in [10] it was -3.36%; in assay [11], 4.03%; in assay [12], 11.8%. In addition, the inhibition in [13] is 52.1%; in assay [14], -1.46%; in assay [15], 1.82%; in [16] it was -1.99%; in assay [17], -1.02%; in assay [18] it was -4.43%. Also, the inhibition in [19] is -1.56%; in assay [20], -1.07%.

With `CCn1c(-c2nonc2N)nc2c(C#CC(C)(C)O)ncc(OC[C@@H]3CCCN3)c21`, the inhibition in assay [1] was 0.7%; in assay [2], 2.01%; in assay [3], 4.12%; in [4], -0.74%; in assay [5], 0.08%; in [6], -1.27%. Also, the inhibition in assay [7] is 0.8%; in [8], -3.24%; in assay [9], 0.67%; in [10], 2.54%; in assay [11], 2.23%; in assay [12], 1.47%. Also, the inhibition in assay [13] was 2.16%; in [14] it was 1.39%; in [15], 17.4%; in assay [16], -1%; in [17], -0.61%; in assay [18] it was -6.46%. The results for the inhibition in assay [19] and in assay [20] were -1.89% and -1.01%, respectively.

`Fc1ccc(-c2ncn(C3CCNCC3)c2-c2ccnc(Oc3ccccc3)n2)cc1`: the inhibition in assay [1] is 0.16%; in assay [2], 1.02%; in assay [3], 1.03%; in assay [4] it was -5.35%; in [5] it was -7.09%; in assay [6] it was -0.63%. Also, the inhibition is -3.24% in assay [7]; -1.57% in assay [8]; -4.55% in [9]; -2.7% in assay [10]; -3.96% in assay [11]; 1.86% in [12]. Besides, the inhibition in [13] was 4.87%; in [14], 1.35%; in [15], 2.72%; in assay [16], -0.44%; in assay [17] it was 0.52%; in assay [18] it was -4.18%. Further, the inhibition is -4.41% in [19] and 1.92% in assay [20].

`COc1cccc(-n2ncc3c(N/N=C/c4ccncc4)ncnc32)c1`: the inhibition was 11.7% in assay [1]; 3.38% in [2]; 5.85% in assay [3]; 4.8% in assay [4]; 8.02% in assay [5]; 4.98% in assay [6]. The inhibition in assay [7] was 14.5%; in assay [8] it was 7.39%; in [9] it was 11.9%; in [10], 1.99%; in assay [11] it was 7.56%; in assay [12] it was 29%. In addition, the inhibition in assay [13] amounted to 70%; in [14], 1.64%; in assay [15], 27.6%; in assay [16], 7.06%; in [17] it was 28.3%; in assay [18], 11.5%. The inhibition amounted to 0.71% in [19] and 8.97% in assay [20].

For the compound `Nc1nonc1-c1nc2cnccc2n1C1CCCCC1`, the inhibition in assay [1] was 1.83%; in assay [2] it was -2.28%; in assay [3] it was -1.92%; in [4], -7.32%; in assay [5], -4.22%; in assay [6], -6.69%. Moreover, the inhibition was -0.47% in [7]; -2.79% in [8]; -2.23% in assay [9]; -1.75% in [10]; -1.15% in assay [11]; -0.56% in assay [12]. Also, the inhibition was 6.63% in assay [13]; -1% in assay [14]; 4.33% in assay [15]; -0.01% in [16]; 4.32% in assay [17]; 3.29% in assay [18]. The inhibition in assay [19] was 6.77%; in [20] it was -1.27%.

As a reminder, the inhibition is the relative decrease from the control value, in per cent.
